In ChEMBL document CHEMBL3988442, “University of Dundee, Small-Polar-MMV Screening Library” (2021):
Where “and” joins values, the source holds several entries; their conditions need not be identical. Equal values may be shown once. Hit rate of the full screen: of about 34,000 compounds, about 290 (0.85%) showed an effect of 50% or more. The sample holds strong results, similar compounds and a random draw of the others, so the mix is not that of the screen.

Tested on: Plasmodium falciparum
Test: Plasmodium falciparum sporozoite viability assay
Assay type: functional, organism-based
Set-up: scale not given: in the data most compounds retested in dose-response had high values

| SMILES | Percent Effect [%] | Percent Effect (10 mM as filed; unlikely as a test dose) |
| --- | --- | --- |
| CCCOc1cccc(OCc2ccon2)c1 | -14.79 | – |
| COCC(=O)N1CCOC(c2cccc(-c3cncnc3)n2)C1 (stereo unspecified) | 0.9327 | – |
| CN(C)C(=O)N1CCN(Cc2cnc(-c3ccsc3)s2)CC1 | -10.41 | – |
| CS(=O)(=O)NC1CCN(C(=O)NCCc2ccccn2)CC1 | -4.021 | – |
| c1ccc(-c2noc(CN3CCc4c(ncn4C4CC4)C3)n2)nc1 | – | 42.55% and 46.63% |
| CC(C)(C)n1ncc2c1CCCC2NCc1cccc2c1OCCO2 (stereo unspecified) | – | 39.28% and 33.56% and 65.68% |
| COc1c(C2CCCN2Cc2noc(C(C)C)n2)c(C)nn1C (stereo unspecified) | 4.307 | – |
| Cc1nc(-c2nc(C(=O)NC3CC3)c3ccccn23)cn1C(C)C | – | 58.89% and 55% and 41.86% |
| O=C(Nc1ccc(N2CCCC2)nc1)N1CCc2sccc2C1 | – | -10.47% and -0.9103% and 2.706% |
| CC(c1ccncn1)N(C)Cc1cc2cc3c(cc2[nH]c1=O)OCO3 (stereo unspecified) | – | 36.77% and 42.23% and 61.28% |
| Cc1cc(OCC(=O)N2CCCC(c3noc(C(C)C)n3)C2)no1 (stereo unspecified) | 2.432 | – |
| CCOc1ncccc1C(=O)N1CCCC1Cn1nc(C)cc1C (stereo unspecified) | -1.877 | – |
| CCOc1ccc(C#N)cc1NCC(=O)NC(=O)Nc1ccccc1 | -20.07 | – |
| Cc1ccnc(NC(=O)c2ccc(C)o2)c1 | – | -40.27% and -55.88% |
| NC(=O)CN1CCCC(c2ccnc(Nc3ncccn3)c2)C1 (stereo unspecified) | – | 24.34% and 12.28% and 9.246% |
| CCCC(=O)N1CCCC(c2ccccn2)C1 (stereo unspecified) | -4.87 | – |
| CSc1cc2c(cc1NC(=O)NCc1ccncc1)OCCO2 | – | -14.95% and -16.58% |
| CCC(=O)N1CCCC1(C)c1nc(C)no1 (stereo unspecified) | 15.01 | – |
| CCc1nnc2n1CCN(CCC(=O)Nc1sccc1C#N)C2 | 5.694 | – |
| CN(C)C(=O)CN1CC[C@]2(CN(CC3CC3)C[C@H]2c2ccccc2)C1=O.O=C(O)C(F)(F)F | 2.654 | – |
| c1cc(-c2cncnc2)cc(-c2ccn(CC3CCNC3)n2)c1 (stereo unspecified) | – | -11.99% and -9.692% and -21.27% |
| CC(C)(CO)NCc1ccc(OCc2ccc3c(c2)OCCO3)cc1.Cl | – | 25.27% and 55.16% |
| OCC1CCCN1c1cc(NCCc2nccs2)ncn1 (stereo unspecified) | – | 21.04% and 15.76% |
| O=C(Nc1cccnc1)C1Cc2nc(-c3ccsc3)sc2N1CC1CC1.O=C(O)C(F)(F)F (stereo unspecified) | – | 89.12% and 90.39% and 85.39% |

| SMILES | Percent Effect [%] | Percent Effect (10 mM as filed; unlikely as a test dose) |
| --- | --- | --- |
| N#Cc1c(N)nc2c(c1C1CCOC1)CCc1cc(O)ccc1-2 (stereo unspecified) | 4.476 | – |
| COCCN1CCN(C(C)C(=O)Nc2ccnn2C(C)C)CC1 (stereo unspecified) | -4.51 | – |
| Cn1nccc1CNC(=O)CCn1nc(C(F)(F)F)c(Cl)c1C1CC1 | 10.43 | – |
| CN(C)CCN(C)c1cc(N2CCN(c3ccccn3)CC2)ncn1 | -8.534 | – |
| COc1ccc2cc(C3CN(C(=O)COC(C)C)CCO3)ccc2c1 (stereo unspecified) | – | 38.96% and 58.61% and 49.31% |
| O=C(O)C(F)(F)F.O=C([C@H]1C[C@H]2OCC[C@H]2N(CCc2ccccc2)C1)N1CCCCO1 | -6.171 | – |
| COCc1noc(-c2ccc(N3CCCC3c3ccc(F)cc3)nc2)n1 (stereo unspecified) | -8.49 | – |
| OCC1CCCN1c1cc(NCCc2ccccn2)ncn1 (stereo unspecified) | – | 91.05% and 79.59% |
| O=C(NCC1CC1)C1CN(C(=O)NC2CCCC2)Cc2cncn2C1 (stereo unspecified) | 10.46 | – |
| CN(C)CC(=O)N1CCC2(CC1)COc1ccccc1S(=O)(=O)N(C)C2 | -1.316 | – |
| Cc1noc(CNc2ccc(C(=O)N3CCCC(C)C3)cc2C)n1 (stereo unspecified) | – | 12% and 12.75% and 4.849% |
| c1ccc(-c2noc([C@@H]3Cc4nc[nH]c4CN3)n2)cc1 | – | 8.153% and 22.58% |
| Cc1nn(C)c(C)c1C1CCCN1c1ncnc2sccc12 (stereo unspecified) | -0.7353 | – |
| Cc1ccc(NC(=O)CSCc2cccnc2)nc1 | – | -29.55% and -38.68% |
| CC(=O)N1CCN(c2ccc3ccc(C(=O)NC4CCCC4)cn23)CC1 | -4.944 | – |
| Cc1ccc(-n2nnc(C(=O)NCC(F)(F)F)c2C2CC2)cc1 | -7.493 | – |
| O=C(c1[nH]nc(C2CC2)c1Cl)N1CCN(C2CC2)CC1 | – | -13.62% and -21.71% |
| CC(=O)NC1CCCN(C(=O)NCc2cc[nH]n2)C1 (stereo unspecified) | -1.899 | – |
| CSCc1cc(F)ccc1CNC(=O)N1CCOCC1 | 1.579 | – |
| COc1cccc(-c2ccnc(C3CCNCC3)c2)c1 | 4.65 | – |
| O=C(O)CCCNC(=O)N1CCc2c([nH]c3ccc(Cl)cc23)C1 | – | 31.15% and 28.91% |
| Cn1cnc(S(=O)(=O)NCCCN2CCCCCC2=O)c1Cl | -2.417 | – |
| Cn1ccnc1CN1CCN(Cc2noc(C3CC3)n2)CC1 | 10.42 | – |
| O=C(NC1=NCCCN1c1ccc(Cl)cc1)c1cccc(Cl)c1 | – | -9.725% and -15.1% and -5.453% |

| SMILES | Percent Effect [%] | Percent Effect (10 mM as filed; unlikely as a test dose) |
| --- | --- | --- |
| COC(=O)CNC(=O)Cn1ccc2cccc(OC)c21 | – | 53.7% and 45.8% |
| N#Cc1c(SCCN2CCCCC2)sc2c(O)cc(O)nc12 | 19.81 | – |
| CCNC(=O)c1cc(OC)c2cc(F)cc(C)c2n1 | 1.557 | – |
| COCc1noc(-c2ccc(N3CCCC3c3nccs3)nc2)n1 (stereo unspecified) | 12.02 | – |
| CC(=O)Nc1ncc(S(=O)(=O)Nc2ccc3c(c2)OCCO3)s1 | – | 98.04% and 98.83% |
| CN1CCN(Cc2ccc(-c3ccc(C(N)=O)cc3)nc2)CC1 | – | -29.68% and -21.28% |
| CC(C)N1c2sc(-c3ccsc3)nc2CC1C(=O)NC1CC1 (stereo unspecified) | – | 76.28% and 81.46% |
| CNS(=O)(=O)c1ccc(C(=O)N2CCCCC2c2ccc(C)cc2)o1 (stereo unspecified) | -0.2417 | – |
| CCc1n[nH]c(C2CN(C(=O)c3ccnc(C)n3)CCO2)n1 (stereo unspecified) | -2.148 | – |
| Cc1cc(CN2CCN(C(=O)NCc3csc(C)n3)CC2)on1 | -16.07 | – |
| CC1COCCN1C(=O)COc1ccc(Oc2ccccn2)cc1 (stereo unspecified) | – | 62.7% and 63.29% and 47.53% |
| Cc1cccc(C(=O)Nc2ccc(OC3CCN(C)CC3)cc2)c1 | – | 84.14% and 90.45% and 76.34% |
| CC(C)CN1C(=O)C[C@@H]2[C@@H]1CCN2Cc1cccc(C#N)c1.O=C(O)C(F)(F)F | 7.99 | – |
| Cc1cn2c(n1)C(CNCC1=Cc3cc(Cl)ccc3OC1)CCC2 (stereo unspecified) | – | 86.97% and 100% and 87.02% |
| Cc1cnccc1-n1nc(C(C)C)nc1CCN(C)S(C)(=O)=O | – | -20.65% and -22.07% |
| O=C(Nc1ccccc1OCCc1ccccn1)N1CCOCC(O)C1 (stereo unspecified) | 6.804 | – |
| CC(C(=O)Nc1ccnn1C(C)C)N1CCN(Cc2ccccc2)CC1 (stereo unspecified) | -6.509 | – |
| O=C(Nc1cccc(Cl)c1)c1nn(C2CCS(=O)(=O)C2)c2c1CCCC2 (stereo unspecified) | – | 70.24% and 80.75% and 81.2% |
| O=C(CCCc1nnc(-c2ccccc2)o1)N1CCN(C2CC2)CC1 | 16.07 | – |
| Cc1nccn1C1CCCN(C(=O)CCCNc2ncccn2)C1 (stereo unspecified) | 3.922 | – |
| CCn1c(N)nc2cc(C(=O)NCCNc3ncccc3C)cnc21 | – | -11.01% and -17.43% |
| Cc1c(C)n2c(SCC(=O)N3CCCCCC3)nnc2[nH]c1=O | – | -20.75% and -26.48% |
| CN(Cc1nnc(-c2cccs2)o1)Cc1nc2c(s1)CCCC2 | – | 22.52% and 35.26% and 20.64% |
| CCN1CCCC1CNCc1cc2ccccc2[nH]c1=O (stereo unspecified) | 24.74 | – |

| SMILES | Percent Effect [%] | Percent Effect (10 mM as filed; unlikely as a test dose) |
| --- | --- | --- |
| Cc1cc(NC(=O)CN(C)C2CCCN(c3cccnn3)C2)on1 (stereo unspecified) | 6.872 | – |
| Cc1cnn(CC2CN(Cc3nc4ccccc4o3)CCO2)c1 (stereo unspecified) | -0.5102 | – |
| CCN1CCN(Cc2coc(-c3cccc(F)c3)n2)CC1 | – | 64.85% and 77.13% and 53.15% |
| OC(COCc1ccccc1)CN1CCC(c2ccn[nH]2)CC1 (stereo unspecified) | 8.709 | – |
| CS(=O)(=O)NCc1cn2c(n1)CN(C(=O)c1ccc[nH]1)CC2 | -21.11 | – |
| COC1CN(C(=O)CC(C)C)CCC(=O)N(C)c2ccccc21 (stereo unspecified) | -36.78 | – |
| CC1CCCN(C(=O)C2CCN(c3snc4ccccc34)CC2)C1 (stereo unspecified) | 6.864 | – |
| Cc1occc1C(=O)N1CCCN(Cc2nccn2C(C)C)CC1 | 16.64 | – |
| Cn1nc(C2CNCCO2)cc1CCOc1ccc(C(F)(F)F)cc1 (stereo unspecified) | 8.847 | – |
| CCOC[C@H]1CC[C@H]2[C@H](CCN2C(=O)c2cnccn2)O1 | 7.105 | – |
| c1ccc2sc(N3CCCC4(CCOC4)C3)nc2c1 (stereo unspecified) | – | -44.73% and -22.63% and -45.78% |
| C(=C\c1ccc(CN2CCCC2)cn1)/c1ccccc1 | – | 78.68% and 64.66% |
| COCCOc1ccc(F)cc1NCc1nc2ccccc2n1C | – | 8.05% and -7.699% and 5.859% |
| CCc1nn(C)c(Cl)c1CN(CCOC)Cc1cnn(C)c1 | -2.336 | – |
| Cc1nc(Nc2cnccn2)cc(C2CCN(c3ncccn3)C2)n1 (stereo unspecified) | 4.755 | – |
| Cc1cnn(CC2CCCN2C(=O)Cc2c(C)noc2Cl)c1 (stereo unspecified) | 8.684 | – |
| Cc1nc(C)n(CC2CCCN(CCOc3ccccc3C#N)C2)n1 (stereo unspecified) | 12.74 | – |
| c1ccc2nc(N3CCOC(Cn4cccn4)C3)cnc2c1 (stereo unspecified) | 7.131 | – |
| Fc1cnc(N2C[C@@H]3C[C@@H](c4nc(C5CC5)cs4)O[C@@H]3C2)nc1.O=C(O)C(F)(F)F | -20.62 | – |
| Cc1cc(C(F)(F)F)nc(C2CCN(C(=O)CO)CC2)n1 | -4.597 | – |
| CN1CCCN(C(=O)NCc2cccnc2-n2cccn2)CC1 | -0.7887 | – |
| CCN1CCN(C(C)CNC(=O)Nc2nnc(C)s2)CC1 (stereo unspecified) | -9.257 | – |
| CCCc1cc(CNC2CCN(c3nc4ccccc4s3)CC2)on1 | – | 84.7% and 90.12% |
| CNC(=O)c1cc(C2CCCNC2)n[nH]1.Cl (stereo unspecified) | 11.11 | – |
